Screen size: about 96,000 compounds; about 19,000 (20%) were called active. Not all results are given here. A number with no mark means an inactive call.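 How the source made its calls: active means blocking of liver enzyme CYP2C9 beyond about 50% at 5 µM (limit read from the data); inactive means the rest.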
Each compound was assayed against Cytochrome P450 2C9 (Homo sapiens) (UniProt P11712) (assay: blockers of cytochrome P450 2C9 activity – biochemical, luminescence, ADME assay, primary screen (AID 777)). Details: CYP2C9 Supersomes, luciferin-H conversion, at 5 µM, hits give high values.
Cytochrome P450 2C9 (Homo sapiens), sequence (P11712 whole entry, looked up): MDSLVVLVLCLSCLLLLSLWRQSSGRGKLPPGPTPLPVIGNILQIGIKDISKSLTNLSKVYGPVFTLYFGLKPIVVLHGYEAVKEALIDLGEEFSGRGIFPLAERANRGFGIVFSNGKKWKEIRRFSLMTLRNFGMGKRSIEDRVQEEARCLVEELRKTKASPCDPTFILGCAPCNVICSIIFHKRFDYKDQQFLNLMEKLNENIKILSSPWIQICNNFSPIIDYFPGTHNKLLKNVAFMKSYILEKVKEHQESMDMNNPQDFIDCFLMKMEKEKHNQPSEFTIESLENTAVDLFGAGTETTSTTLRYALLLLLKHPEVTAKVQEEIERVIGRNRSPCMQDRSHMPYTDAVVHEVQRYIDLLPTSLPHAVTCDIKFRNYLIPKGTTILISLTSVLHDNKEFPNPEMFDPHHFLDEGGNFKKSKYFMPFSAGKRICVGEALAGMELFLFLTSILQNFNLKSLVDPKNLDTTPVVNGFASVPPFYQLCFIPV

Compound | inhibition
CCOc1ccc(N(CC(=O)OC)S(=O)(=O)c2c(C)noc2C)cc1 | 24.4%
O=C(c1ccco1)N1CCN(CC(=O)N(C2CCCCC2)C2CCS(=O)(=O)C2)CC1 (configuration not stated) | -18.6%
Cc1cc(OC(=O)c2c(Cl)cccc2Cl)nc(C)n1 | 2.9%
Cn1c(=O)c2c(SCC(=O)N3CCOCC3)nc(C3CC3)nc2n(C)c1=O | 8.1%
CN(C)c1ccnc(Oc2ccc(F)cc2)c1C#N | 40.8%
CC(=O)Nc1ccc(N2CCOCC2)c(C(=O)Nc2cccc(C)c2)c1 | 49.6%
CCC(C)(C)n1nnnc1CN1CCN(c2nc3ccc(C)cc3cc2C#N)CC1 | 8.7%
Cc1ccc(-c2csc(NC(=O)Cc3cccs3)n2)cc1C | 26.9%
O=C(CSC1=NCCS1)Nc1nc(-c2ccccc2)cs1 | 60.8% (active)
O=C(CSCc1c(Cl)cccc1Cl)NN1C(=O)c2ccccc2C1=O | 34.3%
COC(=O)c1ccccc1NC(=O)CSc1ccccn1 | -10.9%
CCC(=NC1CC(C)(C)NC(C)(C)C1)C1=C(O)CC(C)(C)CC1=O | 13.4%
CSCCC(NC(=O)C1CCC(C)CC1)C(=O)NCc1ccco1 (configuration not stated) | 10.7%
CCSc1nnc(NC(=O)c2ccc(C)cc2)s1 | 38%
COc1ccc(-n2nnnc2SCc2nc(N)nc(N3CCOCC3)n2)cc1 | 35.6%
CC(C)CCOc1ccc(C(=O)C[N+]2(C)CCOCC2)cc1 | 11%
Nc1ccccc1SCc1cc([N+](=O)[O-])cc2c1OCOC2 | 53.9% (active)
O=C(NCc1ccc2c(c1)OCO2)c1cc2c(s1)CS(=O)(=O)C2 | 25%
Cc1[nH]c2ccc(S(N)(=O)=O)cc2c1C | -42.1%
CN(CC(=O)Nc1cccc2c1CCCC2)S(=O)(=O)c1ccc(Cl)cc1 | -18.4%
CC1(C)Oc2ccc3ccc(=O)oc3c2/C(=C/NCCO)C1=O | 4.1%
O=S(=O)(NCc1ccccn1)c1ccc(F)cc1 | -1.3%
CC(C)(C)n1nnnc1C(c1ccc(F)cc1)N1CCN(Cc2ccc3c(c2)OCO3)CC1 (configuration not stated) | 30.9%
Cc1nc2ccc(NC(=O)N3CCC(c4ccccc4)C3)cc2nc1C (configuration not stated) | 51.4% (active)
O=C(NCc1ccco1)c1ccc(Cn2c(=O)c3sccc3n(Cc3ccc(F)cc3)c2=O)cc1 | 79.7% (active)

Compound | inhibition
CCN(CC)C(=O)CSc1nnc(-c2cnccn2)n1-c1ccc(C)cc1 | 8.8%
Cc1cccc(OCC(O)Cn2c(=N)n(CCN3CCOCC3)c3ccccc32)c1 (configuration not stated) | -8.4%
CCOC(=O)N1CCN(CC(=O)c2c(C)[nH]c3ccccc23)CC1 | -60.1%
O=C(NCCN1C(=O)C2C3C=CC(C3)C2C1=O)Nc1ccccn1 (configuration not stated) | -16.2%
CCn1c(SCC(=O)Nc2nc(C)cs2)nnc1C(C)NC(=O)c1ccccc1 (configuration not stated) | 21.2%
CCC(=O)c1ccc(OCC(O)CN2CCN(c3cccc(C(F)(F)F)c3)CC2)cc1 (configuration not stated) | 22%
CC(C)n1c(C(O)c2ccccc2)nc2ccccc21 (configuration not stated) | -0.4%
Cc1ccc(-c2ccc(=O)n(CC(=O)NCCCN3CCCCC3)n2)cc1 | 14%
Cc1ccsc1C(C(=O)NC1CCCCC1)N(C(=O)Cc1cccs1)C1CC1 (configuration not stated) | 18.5%
COc1ccccc1Nc1ncc(C(C)=O)c(C)n1 | 18.7%
Cc1ccc(S(=O)(=O)NCC(C)NS(C)(=O)=O)cc1 (configuration not stated) | 60.2% (active)
COC(=O)c1sc(NC(=O)c2csc3c2CCCC3)nc1C | -7.3%
NC(=O)C1(N2CCCCC2)CCN(C2CC(=O)N(Cc3ccc(N4CCCC4=O)cc3)C2=O)CC1 (configuration not stated) | 50.1% (active)
CCN(Cc1ccccc1)C(=O)CSc1nc(C)cc2c1C(=O)OC2 | -130%
c1csc(-c2nc(-c3ccncc3)no2)c1 | 11.1%
Cc1cc(-n2nc(C)cc2C)n2nc(C)c(-c3ccccc3)c2n1 | 25.1%
COC(=O)Nc1ccc(S(=O)(=O)N2CCN(CCN3C(=O)C4C5C=CC(C5)C4C3=O)CC2)cc1 (configuration not stated) | 19.6%
Cc1nn(-c2ccccc2)c(CC(C)(C)C(=O)O)c1C(=O)O | -10.3%
Cc1nnc(SCC(=O)Nc2ncc3c(n2)CC(C)(C)CC3=O)s1 | 22.5%
CN1/C(=C\C=C2\N=C(c3ccc(F)cc3)OC2=O)C(C)(C)c2ccccc21 | 64.7% (active)
O=C1N(Cc2ccc3c(c2)OCO3)c2ccccc2C1(O)c1c[nH]c2ccccc12 (configuration not stated) | 79.7% (active)
CCc1nnc(NC(=O)CSc2nnc(COc3ccc(C#N)cc3)n2-c2ccccc2)s1 | 30.3%
CCC(=O)NC(NCC1CCCO1)C(Cl)(Cl)Cl (configuration not stated) | 15.6%
CC(c1nnc(SCC(=O)Nc2sccc2C#N)n1-c1ccc(Cl)cc1)N(C)C (configuration not stated) | 50.8% (active)
CN(c1cccc(NC(=O)Nc2ccc(Cl)cc2)c1)S(C)(=O)=O | 30.6%

Compound | inhibition
N#C/C(=C1\CCCN1)c1nc(-c2ccccc2)cs1 | 40.4%
CSc1ccccc1C(=O)Nc1cccc(C(C)=O)c1 | 27.8%
Oc1ccc(-c2onc3ccc(Cl)cc23)cc1 | 90.2% (active)
Cc1nc(NC(=O)CN(C)S(=O)(=O)c2ccc(Cl)cc2)sc1C | 61.3% (active)
CCOC(=O)N1CCN(C(=O)c2n[nH]c(=O)c3ccccc23)CC1 | -4.2%
CCn1ncc(Br)c1C(=O)Nc1cc(C)ccc1F | -6.9%
CCN(CC)CCN1C(=O)C(=O)/C(=C(/O)c2ccccc2)C1c1ccccc1F (configuration not stated) | -5.9%
Cc1ccc(-c2noc(CCC(=O)Nc3ccccc3N3CCN(C)CC3)n2)cc1 | 48.1%
O=C(O)c1ccc(-n2cccc2)cc1O | 4.7%
NC(=O)CSC1=Nc2ccccc2C2=NC(CCC(=O)NCc3ccc(F)cc3)C(=O)N12 (configuration not stated) | 16.8%
CCOCCN(C=O)c1cccc(OC)c1 | -20.4%
Cc1cccc(-n2ncc3c(N4CCc5ccccc54)ncnc32)c1 | -9.6%
CC(C)C(=O)OCC(=O)Nc1ccc2c(c1)CCC2 | -0.6%
Cc1ccc(-c2nnc(SC(C)C#N)n2N)cc1 (configuration not stated) | 1.1%
CC1=C(C(=O)Nc2ccc(Cl)cc2)C(c2ccco2)NC(=O)N1 (configuration not stated) | 0.4%
CCC(C)NC(=O)N[C@@H](CCSC)C(=O)O (some centres not stated) | 8.8%
COc1ccc2oc(=O)c(C(=O)O)cc2c1 | -6.4%
COc1ccc(OCCCC(=O)Nc2nnc(C3CCCO3)s2)cc1 (configuration not stated) | 45.3%
Cc1cc2ccccc2n2c(SCC(=O)N3CCN(C(=O)c4ccco4)CC3)nnc12 | -4.3%
Cc1cnc(NC(=O)CSc2nnc(-c3ccc(Cl)cc3Cl)n2N)s1 | 46.7%
COc1ccc(OCc2ccc(-c3nc4ccccc4c(=O)n3N)o2)cc1 | 45.5%
O=C(c1ccco1)N1CCN=C1SCc1cccc(Cl)c1 | 34.4%
CCn1nc(C(=O)OCC(=O)N2c3ccccc3CC2C)c2ccccc2c1=O (configuration not stated) | 80.7% (active)
Cc1cc(C)c2cc(CN(Cc3nnnn3Cc3ccc(F)cc3)C3CCCC3)c(=O)[nH]c2c1 | -7.2%
CCCCc1nccn1CCn1ccnc1CCCC | -10.5%

Compound | inhibition
COc1ccc(N2C(=O)CCC(C(=O)N(C)C3CCCCC3)C2c2ccc(OC)c(OC)c2)cc1 (configuration not stated) | 10.7%
Nc1ccc(-c2nnc(-c3ccc(-c4ccccc4)cc3)o2)cc1 | 78.7% (active)
Cc1nc2cc(S(=O)(=O)C(F)(F)F)ccc2s1 | 1.9%
CCOC(=O)C1=C(CN2CCc3ccccc32)NC(=O)NC1c1ccc(Cl)cc1 (configuration not stated) | 4.7%
Cn1cnc([N+](=O)[O-])c1Sc1ccccc1 | 8.6%
O=C1OC(c2ccc(Cl)cc2)=N/C1=C\c1cccnc1 | 18.2%
O=C(Nc1ccc(Cl)c(Cl)c1)N1CC=C(c2ccccc2)CC1 | 46.1%
COc1ccccc1NC(=O)C1=C(C)NC2=C(C(=O)CCC2)C1c1ccc(C)o1 (configuration not stated) | 10.7%
CC(Oc1ccc(Cl)cc1)c1ccnn1S(C)(=O)=O (configuration not stated) | 24.4%
COc1ccc(NC(=O)COC(=O)Cn2c(C)nc3ccccc32)cc1OC | -9.8%
COc1ccccc1CNC(=O)CCCn1c(=O)c2ccccc2n(CC(=O)NC2CCCC2)c1=O | 44.7%
COc1ccc(NC(=O)c2sccc2SCC#N)cc1 | 10.4%
O=c1c2cc3c(=O)n(CC4CCCO4)c(=O)c3cc2c(=O)n1CC1CCCO1 (configuration not stated) | 3.8%
CC(NCCO)C(=O)C12CC3CC(CC(C3)C1)C2 (configuration not stated) | -0.7%
CCOC(=O)c1sc(NC(=O)CCN2CCOCC2)c(C(=O)OCC)c1C | 40.4%
CC1=CC(C)(C)N(C(=O)CSc2nccn2C)c2cc(C)ccc21 | 61.4% (active)
O=C(O)[C@@H]1CCCN1c1ncnc2sc3c(c12)CCC3 | 4.9%
O=c1c2ccccc2nnn1CSc1nc2sc3c(c2c(=O)n1CC1CCCO1)CCC3 (configuration not stated) | 84.8% (active)
CCOC(=O)c1[nH]c2c(c1C)C(=O)CC(c1ccc(N(C)C)cc1)C2 (configuration not stated) | 36.2%
Cc1ccc(OCC(=O)Nc2ccc(-c3nc4ncccc4o3)cc2)cc1 | -6.6%
CCOC(=O)N1CCN(Cc2nc3c(c(=O)n(C)c(=O)n3C)n2Cc2ccccc2)CC1 | 9.9%
CSCc1cc(N2CCOCC2)nc(SCc2ccc(Cl)cc2Cl)n1 | 57.5% (active)

— PubChem BioAssay AID777 (Sanford-Burnham Center for Chemical Genomics, 2007)
